Sampled rows, rich in hits. Any-hit rate of the full collection: about 12%.
WT yeast gro inh = growth inhibition of WT yeast, mitochondrial fusion screen; mitochondrial fusion phenotypic screen, WT strain; inhibition, % at 10 µM; 190,000 compounds, 2.1% hits; in the data active = inhibition above about 58%; tested in S. cerevisiae
Lmaj promast = reduces viability of Leishmania major promastigotes; resazurin fluorescence viability; inhibition, % at 10 µM; 200,000 compounds, 9% hits; AID 1063; in the data active = inhibition above about 50%;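 also: promastigotes grown with compound for 44 hours at 28 °C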
m-calpain inh = inhibitors of pig calpain II. purified calpain II, fluorogenic peptide substrate, 30 min. inhibition, % at 16 µM. 220,000 compounds, 0.37% hits;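 active = inhibition above about 50%, limit read from the data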
ROMK mod = modulators of human ROMK potassium channel. P48048. Tet-inducible ROMK, thallium flux fluorescence; actives lie on both sides. B-score at 10 µM. 130,000 compounds, 2% hits. AID 1918;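 active = signal ratio slope over the read window, or its plate-corrected B-score, at least 3 SD from the plate mean, either direction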;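 also: B-score of the F/F0 ratio slope over 7 to 12 s after thallium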
Target sequence (P48048 whole entry, looked up): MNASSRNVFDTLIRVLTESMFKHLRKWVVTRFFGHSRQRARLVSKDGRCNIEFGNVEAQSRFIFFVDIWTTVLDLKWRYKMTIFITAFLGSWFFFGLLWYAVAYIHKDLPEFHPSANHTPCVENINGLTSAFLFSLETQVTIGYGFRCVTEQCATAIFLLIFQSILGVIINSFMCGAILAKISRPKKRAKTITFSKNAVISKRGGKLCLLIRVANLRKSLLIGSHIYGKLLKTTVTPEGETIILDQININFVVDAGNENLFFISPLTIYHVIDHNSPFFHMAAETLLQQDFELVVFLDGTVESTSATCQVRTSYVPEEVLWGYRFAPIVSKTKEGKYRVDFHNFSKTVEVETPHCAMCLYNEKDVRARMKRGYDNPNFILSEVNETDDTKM
KCC2 mod = modulators of human KCC2 chloride dependent transport; KCC2 cells, thallium flux FluoZin-2 fluorescence; B-score of Tl+ flux slope (higher = more flux/activation; lower = inhibition) at 10 µM; 190,000 compounds, 2.2% hits; AID 1456;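 active = thallium flux slope and its plate-corrected score both differing from the plate sample mean at a set confidence after two filtering rounds, in either direction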;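 also: slope of fluorescence scaled to starting intensity during 10 to 20 s after thallium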
* marks the source's active call; other numbers are inactive results; i = inactive; · = no result shown.

SMILES | WT yeast gro inh | Lmaj promast | m-calpain inh | ROMK mod | KCC2 mod
COc1ccc(CCN2C(=O)CSC2=Nc2ccc(C)cc2C)cc1OC | · | · | 2 | 0.037 | -0.23
OCC1(CC2CCCCO2)CCN(C/C=C/c2ccccc2)CC1 (configuration not stated) | 12 | 89* | 15 | · | -1.1
O=Cc1ccc(O)c(O)c1 | 6 | -1 | 14 | · | 0.27
COc1ccccc1NS(=O)(=O)c1cc(NC(=O)CNC(=O)c2ccccc2)ccc1C | -9 | 64* | 4 | -0.69 | 0.012
Cc1nn(C)c(Cl)c1C(=O)NC(C(=O)O)c1ccccc1 (configuration not stated) | 1 | 0 | -26 | · | ·
CCOC(=O)N1CCN(c2ncnc3c2[nH]c2ccc(F)cc23)CC1 | 5 | 29 | -62 | · | 0.74
COc1ccc(C(=O)NC(C(=O)NCC(=O)Nc2c(C)cccc2C)C(C)C)cc1 (configuration not stated) | -5 | 67* | 18 | 0.35 | 0.4
C/C(=N\NC(=O)CNC(=O)c1ccncc1)c1ccc(C)cc1 | 13 | 3 | 14 | -0.62 | ·
O=C(N/N=C(\CC(=O)c1cccs1)C(F)(F)F)c1ccncc1 | · | · | 19 | · | 1.2
OCCNCCCCSc1ccc(Cl)cc1 | 16 | 96* | -9 | -0.51 | 0.088
CCOc1ccc(-c2[nH]ncc2Oc2ccccc2OCC)c(O)c1 | 65* | 42 | 7 | 0.0041 | ·
O=C(NCCC(=O)N1CCOCCOCCOCCOCC1)OCc1ccccc1 | · | · | 12 | · | 0.15
CC1(C)CC(=O)c2c(oc3cc(O)c(O)cc23)C1 | -24 | 84* | -4 | -0.05 | 0.12
CC(=O)Nc1ccc(/C=C(\C#N)C(=O)NC2CCCCC2)cc1 | -18 | 22 | 2 | -0.15 | -0.00077
CC(C)NC(=O)CCCOc1ccc(Cl)cc1Cl | -16 | -1 | 1 | -0.47 | 0.65
CCCSc1oc(-c2ccco2)nc1S(=O)(=O)c1ccccc1 | 14 | 11 | -14 | · | -0.41
COc1ccc(-n2c(-c3ccc(Br)cc3)c[n+]3c2CCc2ccccc2-3)cc1 | 35 | 100* | 9 | -2.5 | -0.19
NS(=O)(=O)c1ccc(CCNC(=O)/C=C/c2cccc([N+](=O)[O-])c2)cc1 | 6 | -2 | -5 | -0.098 | -0.13
Cc1cc(Br)ccc1OCCCCN1CCCCC1 | 32 | 100* | -11 | -1.6 | 1
CCOC(=O)Cn1nnnc1CN(Cc1cccs1)Cc1cc2cc(C)ccc2[nH]c1=O | 1 | 2 | -3 | -1.5 | -1.4
Cc1nc([N+](=O)[O-])c(Br)n1CC(=O)c1ccc2ccccc2c1 | 40 | 100* | -34 | -2 | -1.2
COc1cc2c(C#N)c(N3CCCC3)nc(N)c2c(N)n1 | · | · | -336 | 0.16 | -0.32
Cc1ccc(-n2c(O)c(C=NCc3ccccn3)c3ccccc3c2=O)cc1C | -2 | 71* | -4 | 0.36 | 0.022
CC1CCCN(CC(O)COC(c2ccccc2)c2ccccc2)C1 (configuration not stated) | 8 | 99* | 21 | -1.9 | 1
CCOc1ccccc1OCC(=O)NC1CCCCC1 | -9 | 6 | -41 | 0.019 | ·
SMILES | WT yeast gro inh | Lmaj promast | m-calpain inh | ROMK mod | KCC2 mod
C/C(=N/Nc1nc(-c2ccccc2)cc(-c2ccc(F)cc2)n1)c1cccc(N)c1 | 68* | 42 | 17 | · | -0.83
Cn1nnnc1Sc1ncnc2scc(-c3ccc(F)cc3)c12 | -7 | 91* | -58 | -0.84 | -0.22
CC(C)(C)NC(=O)COC(=O)c1cc(S(=O)(=O)N2CCCCC2)ccc1N1CCOCC1 | -6 | 1 | 2 | 0.52 | 0.25
Cc1ccc(OCCCC(=O)NCc2ccco2)c(C)c1 | -3 | 1 | -21 | 0.17 | 0.52
COc1ccc(N2CCN(C(=O)C(C)(C)Oc3ccc(Cl)cc3)CC2)cc1 | 43 | 98* | 24 | · | -1.6
CCc1ccc(C(=O)CSc2nc(C)cc(=O)[nH]2)cc1 | 18 | -8 | 29 | 0.63 | -0.46
CSCCCNC(=S)N1CCN(S(=O)(=O)c2cccc(C(F)(F)F)c2)CC1 | 10 | 14 | 19 | · | 0.18
COC(=O)c1cc(=O)n(Cc2ccc3c(c2)OCO3)c(=Nc2ccccc2)s1 | 2 | 82* | -64 | · | 0.69
CCN(CC)CCCN(C(C)=O)c1nc(-c2cc(OC)ccc2OC)cs1 | -6 | 100* | -15 | · | 0.38
O=C(COc1ccccc1[N+](=O)[O-])c1ccccc1 | -7 | 99* | 8 | -1.9 | -1.4
O=c1nc2ccccc2c2n1CC(CN1CCN(C(c3ccccc3)c3ccccc3)CC1)N2 (configuration not stated) | 36 | 66* | -45 | -0.56 | 1.2
O=C(N/N=C/c1cccnc1)C(O)c1ccccc1 (configuration not stated) | -2 | -4 | 13 | · | 0.6
COc1cc(NC(=O)COC(=O)CCc2cc(OC)c(OC)c(OC)c2)cc(OC)c1 | 5 | -5 | -11 | -0.018 | -0.29
CCC1C(=O)NCCN1Cc1nc(-c2ccc(C)s2)oc1C (configuration not stated) | 4 | -6 | -41 | 0.34 | 1.3
O=C(Nc1cnn(Cc2ccc(F)cc2)c1)c1cc2nc(-c3ccco3)cc(C(F)(F)F)n2n1 | -4 | -1 | 91* | -0.2 | ·
Fc1ccccc1-c1ccc(/C=N/Nc2nc3ccccc3[nH]2)o1 | 85 | 97* | -10 | -0.24 | -0.21
CCCCCCCC[n+]1cccc(C(=O)N(CC)CC)c1 | 8 | 61* | 7 | -0.11 | -0.41
CC1=NC(Nc2nc(C)c3ccccc3n2)=NC(C)(C)C1 | 24 | 98* | -10 | · | -0.037
CCn1ccnc1CN1CCc2c([nH]c3ccccc23)C1C1CCCCC1 (configuration not stated) | 65* | 40 | -34 | 0.16 | ·
O=C(CCCN1CCOCC1)c1ccc2c(c1)OCCO2 | 10 | 90* | -31 | 1.2 | 0.48
Cc1[nH]c2ccccc2c1SCC(=O)NNC(=O)Nc1ccc(OC(F)(F)F)cc1 | · | · | 7 | · | ·
COc1ccc(-c2noc(CSc3nnc(CCc4ccccc4)n3-c3ccccc3)n2)cc1OC | 37 | 72* | 3 | · | -0.013
N#CC12CCCCC1CC1CCCCC1(C#N)N2Cc1cccnc1 (configuration not stated) | 5 | -9 | · | -0.85 | -0.79
O=C(O)CCC(=O)N1N=C(c2c(-c3ccccc3)c3cc(Cl)ccc3[nH]c2=O)CC1c1ccccc1 (configuration not stated) | -10 | 0 | -161 | · | 0.28
CCCCCn1c(=O)c2ccccc2n2c(CCl)nnc12 | -16 | 87* | -15 | -1 | -0.66
CC(=O)Cc1cc(O)c2ccccc2c1OC(=O)c1ccc(Br)cc1 | · | · | -4 | · | 0.0029
Cc1nsc2c1ccc1ccccc12 | 4 | 10 | -21 | -1.3 | -1.8
Cc1cc([N+](=O)[O-])nn1CC(=O)c1ccccc1 | -10 | -6 | 1 | · | -0.31
